Records with an inconclusive call do not appear. Unmarked numbers belong to inactive results. Calls of active or inactive are those of the source. The call rests on the fitted dose curve; in most records, active means well fitted inhibition curve with a large enough effect; inconclusive means small, poorly fitted or top-dose-only effect; inactive means flat fitted curve, though single readings scatter.
The compounds below were run on CRL-7250 (assay: Cytotoxic Profiling of Annotated Libraries Using Quantitative High-Throughput Screening (AID 1296008; further: nearly all actives have a fitted effect of over 60% in size)). Details: Five cell lines viability, CellTiter-Glo ATP luminescence, 48-72 h; max response: stronger effect = lower value.
How it was run: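 Compounds were pin-transferred onto cells and incubated 48 or 72 hr at 37 degree Celsius, 95% humidity. CellTiter-Glo was added, plates sat 10 min at room temperature, then ATP-coupled luminescence was imaged as the viability read-out.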
On the % scale 0 is the no-effect control and ±100 the full control effect; potency means the concentration at half of the fitted maximal effect.

SMILES	max response	outcome	Potency
CC1=C(CCC(C)CC(=O)O)[C@@]2(C)CCCC(C)(C)C2CC1=O (some centres undefined)	3.13%	–	–
O=C1CCC=CC1(O)C(=O)OCc1ccccc1O[C@@H]1O[C@H](CO)[C@@H](O)[C@H](O)[C@H]1O (some centres undefined)	-18.5%	–	–
COc1ccc(CCO[C@@H]2O[C@H](CO[C@@H]3OC[C@H](O)[C@H](O)[C@H]3O)[C@@H](O)[C@H](O)[C@H]2O)cc1	-3.54%	–	–
C[C@@H]1O[C@@H](O[C@H]2[C@H](O)[C@@H](O)[C@H](OC3CCC4(C)C5CCC(C)(C(CO)OC6OC(CO)C(O)C(O)C6O)CC5=CCC4C3(C)C)O[C@@H]2CO)[C@H](O)[C@H](O)[C@H]1O (some centres undefined)	2.65%	–	–
COc1cc(O)cc(C)c1C(=O)O[C@H]1[C@@H](OC(C)=O)[C@H](n2ccc(=O)[nH]c2=O)O[C@@H]1CO	–	inactive	–
CC12CCC(OC3OC(CO)C(O)C(OC4OC(CO)C(O)C(O)C4O)C3O)CC1CCC1C2CCC2(C)/C(=C3/COC(=O)C3)CCC12O (centres undefined)	-8.75%	–	–
C[C@@H]1O[C@@H](O[C@H]2[C@@H](OC(=O)[C@]34CCC(C)(C)CC3C3=CCC5[C@@]6(C)C[C@H](O)[C@H](O[C@@H]7O[C@H](C(=O)O)[C@@H](O)[C@H](O)[C@H]7O)[C@@](C)(C(=O)O)C6CC[C@@]5(C)[C@]3(C)CC4)OC[C@H](O)[C@@H]2O)[C@H](O)[C@H](O)[C@H]1O[C@@H]1OC[C@@H](O)[C@H](O)[C@H]1O (some centres undefined)	-0.804%	–	–
CC1(C(=O)O)CCCC2(C)C3=CCC4CC3(CCC12)CC4CO (centres undefined)	-23%	–	–
COc1cc2c(cc1OC)[C@@H]1[C@H](O)[C@@H](OC)C=C3CCN(C2)[C@H]31	–	–	12.8 µM (active)
CC(=O)OC[C@]12[C@H](OC(C)=O)C(=O)[C@@H]3[C@@H](OC(C)=O)[C@@]14O[C@@]3(C)COC(=O)c1cccnc1[C@@H](C)[C@H](C)C(=O)O[C@@H]([C@H](O)[C@@H]2OC(C)=O)[C@]4(C)O	0.341%	–	–
COC(=O)Cc1cc2c(c([N+](=O)[O-])c1)N(C(=O)CC[C@H](N)C(=O)O)CC2	-4.18%	–	–
O=C(NCc1cccc(O)c1)c1cc2cc(F)ccc2[nH]1	3.57%	–	–
Cc1ccc(F)cc1C(=O)Nc1ccc(C(=O)N2Cc3cccn3Cc3ccccc32)c(Cl)c1	-11.2%	–	–
COc1ccc([C@@H]2OC[C@H]3[C@@H]2CO[C@@H]3c2ccc(OC3OC(CO)C(O)C(O)C3O)c(OC)c2)cc1OC (some centres undefined)	-6.62%	–	–
C/C=C/c1ccc2c(c1)[C@@H](C)[C@H](c1ccc(O)cc1)O2	-3.63%	–	–
C=C1C(=O)OC2CC3(C)C(CC12)C(C)=CC(O)C3OC(C)=O (centres undefined)	-3.42%	–	–
CCCOC(c1cc2nccc(C(=O)O)c2[nH]1)c1ccccc1Cl (centres undefined)	-10.8%	–	–
CC(=O)O[C@]1(C(C)=O)CC[C@H]2[C@@H]3C[C@H](C)C4=CC(=O)C=C[C@]4(C)[C@@]3(F)[C@@H](O)C[C@@]21C	-19.1%	–	–
CC(C)CNCc1ccc(-c2ccccc2S(=O)(=O)N2CCCC2)cc1	1.47%	–	–
OC[C@H]1O[C@@H](Oc2ccccc2)[C@H](O)[C@@H](O)[C@@H]1O	–	inactive	–

SMILES	max response	outcome	Potency
OCC1OC(Oc2cc(O)cc(/C=C/c3ccc(O)cc3)c2)C(O)C(O)C1O (centres undefined)	-6.35%	–	–
C/C1=C\CC[C@]2(C)O[C@@H]2[C@H](O)[C@H](C(C)C)[C@H](OC(=O)/C=C/c2ccccc2)C1	-51%	–	–
CC1=CC2C(CC1OC1OC(CO)C(O)C(O)C1O)C(C)CC(=O)C2C(C)C (centres undefined)	0.564%	–	–
COC(=O)c1ccc(OC(CO)C(O)c2ccc(O)c(OC)c2)c(OC)c1 (centres undefined)	0.832%	–	–
COc1ccc(/C=C/C(=O)O[C@@H]2[C@@H](O)[C@H](C)O[C@@H](O[C@H]3[C@@H]4C=CO[C@@H](O[C@H]5O[C@@H](CO)[C@H](O)[C@@H](O)[C@@H]5O)[C@@H]4[C@@]4(CO)O[C@@H]34)[C@@H]2OC(C)=O)cc1	-2.4%	–	–
COc1cc2c(cc1OC)CC(=O)N(CCCNC[C@H]1Cc3cc(OC)c(OC)cc31)CC2	–	inactive	–
COC1CC(OC2CCC3(C)C(=CCC4C3C(OC(C)=O)C(OC(=O)/C=C/c3ccccc3)C3(C)C(C(C)O)CCC43O)C2)OC(C)C1OC1CC(OC)C(OC2OC(C)C(OC3OC(CO)C(O)C(O)C3O)C(OC)C2O)C(C)O1 (centres undefined)	2.68%	–	–
CC1=C(C(=O)O)/C(=C\CO[C@@H]2O[C@H](CO)[C@@H](O)[C@H](O)[C@H]2O)C(OC(=O)/C=C/c2ccc(O)cc2)C1 (some centres undefined)	-18%	–	–
O=C(CCc1ccccc1)N1CCC(O)(Cn2cnc3cc(Cl)ccc3c2=O)CC1	-1.98%	–	–
C[C@@H]1O[C@@H](O[C@@H]2[C@@H](O)[C@H](O[C@H]3CC[C@@]4(C)C(CC[C@]5(C)C4CC=C4[C@@H]6CC(C)(C)CC[C@]6(C(=O)O[C@@H]6O[C@H](CO)[C@@H](O)[C@H](O)[C@H]6O)CC[C@]45C)C3(C)C)O[C@H](C(=O)O)[C@H]2O)[C@H](O)[C@H](O)[C@H]1O (some centres undefined)	–	inactive	–
c1ccc(N2CCN(CCc3nn[nH]n3)CC2)cc1	4.82%	–	–
C=C[C@@](C)(O)CC/C=C(\C)C(=O)O[C@@H]1[C@@H]2O[C@]2(C)[C@H]2[C@H](O[C@@H]3O[C@H](CO)[C@@H](O)[C@H](O)[C@H]3O)OC=C[C@@]12O	-6.64%	–	–
CNC(=O)c1ccccc1Nc1nc(Nc2ccc(N3CCNCC3)cc2)ncc1Cl	–	–	0.092 µM (active)
CCCC(=O)C1CCN(c2ncnc3c2CN(C(=O)c2ccc(-c4ccccc4)cc2)CC3)CC1	-7.29%	–	–
CC(C)[C@H]1CC[C@@]2(O)COC(=O)[C@H]2[C@@H]1/C=C(\CO)C(=O)O	-25.6%	–	–
C[C@@H]1O[C@@H](O[C@@H]2CO[C@@H](O[C@H]3CC[C@@]4(C)C(CC[C@]5(C)C4CC=C4[C@@H]6CC(C)(C)CC[C@]6(C(=O)O[C@@H]6O[C@H](CO)[C@@H](O)[C@H](O)[C@H]6O)CC[C@]45C)[C@]3(C)CO)[C@H](O)[C@H]2O[C@@H]2O[C@H](CO)[C@@H](O)[C@H](O)[C@H]2O)[C@H](O)[C@H](O)[C@H]1O (some centres undefined)	-2.09%	–	–
COc1cc(OC)c(/C=C/S(=O)(=O)Cc2ccc(OC)c(NCC(=O)O)c2)c(OC)c1	–	–	0.231 µM (active)
COc1ccc(CC2NCCc3c2[nH]c2ccc(C)cc32)cc1OC (centres undefined)	-17.7%	–	–
C=CC[C@]12C[C@@H](OC)C(=O)C(OC)=C1O[C@@H](c1cc(OC)c3c(c1)OCO3)[C@@H]2C	4.3%	–	–
